A selection: hits, their analogues and other compounds. The true share with any hit is near 21%.
Shiga toxin inh: Shiga toxin inhibition. Vero cells, Shiga toxin protein synthesis inhibition reporter. inhibition, % at 38.7 µM. hit rate 9.2% among 290,000; in the data active = inhibition mostly above about 28%, no sharp cut-off; inactive = mostly below about 43%
Pf growth 96h: P. falciparum growth inhibition at 96 hours; Potency, µM (titrated, usually from 28.7 µM), actives largely listed as inhibitors; P. falciparum luciferase reporter growth, 96 h; hit rate 6.9% among 320,000
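Parasite growth measured via integrated firefly luciferase reporter in P. falciparum. Infected erythrocytes at 2% hematocrit, 0.05% parasitemia final were treated 96 hours at 37 C under 5% CO2, and luminescence was read.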
Cycloheximide cs: counter-screen hit for Shiga toxin inhibitors, cycloheximide; AID 2314; hit rate 12% among 300,000; max response, %; cell reporter, cycloheximide protein synthesis inhibition counterscreen; in the data active = max response mostly above about 13%, no sharp cut-off; inactive = mostly below about 14%; also: read at 38.3 µM for the half of the compounds with a filed dose
Giardia FBPA inh: Giardia lamblia aldolase inhibition; Potency, µM (titrated, usually from 59.6 µM), hits mostly inhibitors; hit rate 0.71% among 290,000; AID 2451; purified Giardia FBPA; A8B2U2; also: nearly all actives have a fitted effect of over 55% in size
Target sequence (A8B2U2 whole entry, looked up): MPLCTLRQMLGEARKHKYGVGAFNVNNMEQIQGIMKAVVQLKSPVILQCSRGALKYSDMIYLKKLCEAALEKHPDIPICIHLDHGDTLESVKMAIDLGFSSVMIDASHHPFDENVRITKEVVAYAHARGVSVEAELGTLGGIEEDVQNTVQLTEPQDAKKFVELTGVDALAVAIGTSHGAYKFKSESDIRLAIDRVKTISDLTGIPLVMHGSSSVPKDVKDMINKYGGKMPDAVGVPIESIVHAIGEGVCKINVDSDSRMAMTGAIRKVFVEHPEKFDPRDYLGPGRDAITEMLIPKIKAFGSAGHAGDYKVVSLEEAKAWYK
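Giardia FBPA (40 nM reagent) was preincubated 10 min at RT with compound (up to 57.5 uM final), then substrate plus GAPDH/TPI/NAD/arsenate coupling system with diaphorase/resazurin was added; resorufin fluorescence (525/598 nm) was read after 20 min.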
Pf growth 48h: inhibits P. falciparum growth in the first generation, 48 h. P. falciparum luciferase growth in erythrocytes, 48 h. Potency, µM (top dose mostly 28.7 µM), usual class: inhibitors. hit rate 5.9% among 310,000. AID 504832
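Firefly luciferase activity from engineered P. falciparum reports growth; inhibitors lower the luminescent signal. Cultures contained 2% hematocrit erythrocytes at 0.1% final parasitemia.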
NS1 inh: influenza NS1 inhibition | hit rate 0.4% among 270,000 | Potency, µM (top dose mostly 46.1 µM); calls by dose curve; also: actives are rising curves; nearly all actives have a fitted effect of over 50% in size
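Recovery from NS1-induced slow growth read by OD600 in budding yeast switched to galactose assay medium (pH 6.0, -URA) at 1:100 dilution. Compound 23 nl per well; the matching strain lacking NS1 serves as control.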
Each line names hits and unclear results; the compound was inactive in the other large screens. Unless noted, calls follow the shape of the dose curve; as a rule, active = well fitted curve in the direction sought with a large enough effect; inconclusive = small, poorly fitted or top-dose-only effect, or another doubt; inactive = no such curve, though single readings can be large; an effect the other way counts as inactive or inconclusive.

Clc1ccc(CNc2ccccn2)cc1	Shiga toxin inh 55, Cycloheximide cs 31
NC(=O)CCCCC(=O)OCCCc1cccs1	Pf growth 96h 4.7µM
CC1=Nc2ccccc2/C1=C\c1nc(-c2ccc(F)cc2)oc1O	none (no result: Pf growth 48h)
O=C(Cc1cccs1)Nc1ccc(-c2nc3ccccc3[nH]2)cc1	Shiga toxin inh 131, Pf growth 96h inconclusive, Cycloheximide cs 37
O=C(Nc1ccc(F)cc1)Nc1cnccn1	Cycloheximide cs 13
Cc1cc(C)c2nc(NC(=O)c3ccc([N+](=O)[O-])o3)sc2c1	Pf growth 96h inconclusive, Pf growth 48h inconclusive (no result: Shiga toxin inh)
NC(=O)CCc1nc2cc(C(F)(F)F)ccc2n(Cc2ccccc2)c1=O	none
CCOC(=O)CN1C(=O)N[C@@H](c2cccc(C(F)(F)F)c2)C(C(=O)OC)=C1C	none (no result: Shiga toxin inh, Pf growth 96h, Cycloheximide cs, Pf growth 48h, NS1 inh)
O=C(NCCc1ccccc1)c1ccccc1Cl	Cycloheximide cs 13
Cc1ccc(N2C(=O)CC(c3ccsc3)C3=C2CC(C)(C)CC3=O)cc1 (centres undefined)	Pf growth 96h inconclusive, Pf growth 48h inconclusive
O=C(O)c1ccc2c(c1)C(=O)N([C@H](Cc1ccccc1)C(=O)O)C2=O	none (no result: NS1 inh)
Cc1nn(C)c(C(=O)N/N=C/c2ccc(Br)cc2)c1Cl	none
Clc1ccccc1OCc1nnc(-c2ccccc2Br)o1	Shiga toxin inh 120, Pf growth 96h inconclusive, Cycloheximide cs 52
CS(=O)(=O)N1N=C(c2ccco2)CC1c1ccccc1 (centres undefined)	none
CCN(Cc1ccccc1)C(c1ccccn1)c1nnnn1C1CCCCC1 (centres undefined)	Pf growth 48h 12µM
CCOC(=O)N1CCc2c(sc(NC(=O)C3COc4ccccc4O3)c2C(N)=O)C1 (centres undefined)	Pf growth 96h 9.3µM, Pf growth 48h inconclusive (no result: Giardia FBPA inh)
NC(=O)c1c(NC(=O)c2ccncc2)sc2c1CCCC2	Shiga toxin inh 95, Cycloheximide cs 22 (no result: NS1 inh)
O=C(CCCc1ccccc1)N1CCc2ccccc21	Shiga toxin inh 108.7, Pf growth 96h inconclusive, Cycloheximide cs 48.9 (no result: Pf growth 48h)
N#Cc1cccc(NC(=O)N2CC3(CCN(C(=O)c4cnccn4)CC3)C2)c1	none (no result: Shiga toxin inh, Pf growth 96h, Cycloheximide cs, Pf growth 48h, NS1 inh)
COc1ccc(CN(C)CC(=O)Nc2ccccc2-c2ccccc2)c(OC)c1	Pf growth 96h inconclusive, Pf growth 48h 10µM (no result: NS1 inh)
Cc1cc(NC(=O)Cn2c(=O)c3c(ncn3CC(C)C)n(Cc3ccccc3)c2=O)no1	Pf growth 96h 4.7µM, Pf growth 48h 8.3µM
CN(C)c1ccc(/C=C(\NC(=O)c2ccccc2)C(=O)NCCN2CCOCC2)cc1	Pf growth 96h 9.3µM
COCCCN1C(=O)C(=O)/C(=C(/O)c2ccc(S(=O)(=O)N3CCOCC3)cc2)C1c1ccc(C(C)C)cc1 (centres undefined)	none
O=C(O)C1C2CCC(C2)C1C(=O)Nc1nc2ccccc2s1 (centres undefined)	Pf growth 96h inconclusive
COc1ccc(C)cc1NC(=O)C(Sc1nnc2ccccn12)c1ccccc1 (centres undefined)	none
COc1ccc(-c2cc3nnc(-c4ccccc4)nc3s2)cc1	Shiga toxin inh active, Cycloheximide cs 50
CC(C)c1nc2scc(-c3ccc(Cl)cc3)c2c(=O)n1N	Shiga toxin inh 73, Cycloheximide cs 38
CSc1ccc(CN(C)C(=O)CN2C(=O)NC3(CCCC3)C2=O)cc1	none (no result: Shiga toxin inh, Cycloheximide cs, Giardia FBPA inh, NS1 inh)
O=[N+]([O-])c1ccc(C2=Nc3cc(Cl)ccc3OC2)cc1	Shiga toxin inh 62, Pf growth 48h inconclusive
COc1cccc(-c2ncc3ccccc3c2COC(=O)c2cccc(Br)c2)c1	Pf growth 96h 4.7µM, Pf growth 48h inconclusive (no result: Shiga toxin inh, Cycloheximide cs, Giardia FBPA inh, NS1 inh)
Cc1nc2cnc(N3CCNCC3)nc2n(-c2ccccc2)c1=O	none (no result: Shiga toxin inh, Pf growth 96h, Cycloheximide cs, Pf growth 48h, NS1 inh)
CC(=O)c1cccc(NC(=O)Cc2coc3cc4c(cc23)CCC4)c1	none
COc1ccc(S(=O)(=O)N2CCOC23CCN(S(=O)(=O)c2ccc(C)cc2)CC3)cc1	Pf growth 96h inconclusive, Pf growth 48h 15µM (no result: Shiga toxin inh, Cycloheximide cs, Giardia FBPA inh, NS1 inh)
CCCSCCCNC(=O)c1ccccc1NC(=O)C1=CSCCO1	Pf growth 96h 13µM (no result: Giardia FBPA inh)
CC(=O)O[C@H]1C[C@H]2CC[C@@H]3[C@H]4C[C@@H]([N+]5(C)CCCCC5)[C@@H](OC(C)=O)[C@]4(C)CC[C@@H]3[C@@]2(C)C[C@@H]1[N+]1(C)CCCCC1	none (no result: Shiga toxin inh, Pf growth 96h, Cycloheximide cs, Pf growth 48h, NS1 inh)
CCCN(CCC)S(=O)(=O)c1ccc(NS(=O)(=O)c2ccc(F)cc2)cc1	none
Cc1ccn2c(NC(=O)c3ccco3)c(-c3ccccc3)nc2c1	Pf growth 96h 4.15µM
COc1cc(C(=O)N/N=c2/sc3ccccc3n2C)cc(OC)c1OC	Pf growth 96h inconclusive
S=C(Nc1ccccc1Cl)Nc1ccc(Cl)cc1Cl	Pf growth 96h inconclusive
CC1CCCCN1Cc1c(O)ccc2c(=O)c(-c3ccc(Br)cc3)coc12 (centres undefined)	Pf growth 96h 5.86µM, Pf growth 48h 7.38µM
Cc1onc(-c2ccccc2Cl)c1C(=O)N1CCCCC1C (centres undefined)	Pf growth 96h inconclusive (no result: Giardia FBPA inh)
Nc1nc(SCc2ccc(F)cc2)n[nH]1	none (no result: Shiga toxin inh)
C=CCNS(=O)(=O)c1ncnc2nc[nH]c12	none (no result: Shiga toxin inh, Pf growth 96h, Cycloheximide cs, Giardia FBPA inh, Pf growth 48h)
CCC(c1nnnn1Cc1ccco1)N(Cc1ccccc1OC)Cc1cc2cc(C)ccc2[nH]c1=O (centres undefined)	Pf growth 96h inconclusive, Pf growth 48h 1.47µM
CCC(=O)Nc1c(-c2ccc(Cl)cc2)c(=O)c2ccccc2n1C	none
COC(=O)Nc1ccc(Oc2ccccc2)cc1	Pf growth 96h inconclusive, Cycloheximide cs 9.6
COc1ccccc1/C=N/NC(=O)c1ccccc1Cl	none (no result: NS1 inh)
COc1cc(C(=O)Nc2ccc(S(=O)(=O)Nc3cnc4ccccc4n3)cc2)cc(OC)c1OC	Pf growth 96h 12µM, Pf growth 48h inconclusive, NS1 inh inconclusive
Cc1ccc(-c2noc(CNC(=O)c3ccc4c(c3)OCO4)n2)cc1	none
O=C1CCCc2sc3c(c2N1)CCCCC3	none
COc1cc(S(=O)(=O)NCC2(N3CCCCC3)CCCCC2)ccc1NC(C)=O	none (no result: Shiga toxin inh, Cycloheximide cs, Giardia FBPA inh, NS1 inh)
COc1ccccc1Oc1ccc(N2CC(C(=O)OCC(=O)c3ccccc3)CC2=O)cc1 (centres undefined)	none (no result: Giardia FBPA inh)
Cc1nc(NCCCn2ccnc2)c2oc3ccccc3c2n1	Pf growth 96h inconclusive, Cycloheximide cs 16, Pf growth 48h inconclusive, NS1 inh inconclusive
CCCCC(=O)Nc1nn(CCC)c2nc3ccccc3cc12	Pf growth 96h inconclusive, Pf growth 48h 12µM
CC(C)(OC(=O)c1ccc(C#N)cc1)c1cc2ccccc2c(=O)o1	none (no result: Shiga toxin inh, Cycloheximide cs, Giardia FBPA inh, NS1 inh)
O=C(CCNS(=O)(=O)c1ccccc1F)N1CCN(C(c2ccccc2)c2ccccc2)CC1	Pf growth 96h inconclusive, Pf growth 48h 13µM (no result: Shiga toxin inh, Cycloheximide cs, Giardia FBPA inh, NS1 inh)
N#Cc1ccc(CN2CC3(CCN(C(=O)c4ccncc4)CC3)C2)cc1	none (no result: Shiga toxin inh, Pf growth 96h, Cycloheximide cs, Pf growth 48h, NS1 inh)
Cc1ccc(NC(=O)c2ccc(S(=O)(=O)N3CCOCC3)cc2)cc1	Cycloheximide cs 29 (no result: Giardia FBPA inh)
Cc1cc(NC(=O)COC(=O)C2COc3ccccc3O2)no1 (centres undefined)	Pf growth 96h 10µM
CC(C)/C=C1\CC/C(=C\c2ccc(N(C)C)cc2)C1=O	Shiga toxin inh 77, Cycloheximide cs 35
O=C1c2ccccc2CN1CCNC(=S)NC1CCCCC1	Shiga toxin inh 45, Cycloheximide cs 31 (no result: NS1 inh)

Screening results: PubChem BioAssay, National Center for Advancing Translational Sciences (NCATS)
